STAT3 inh: inhibitors of IL-6 induced STAT3 signaling; actives 0.89% (n = 190,000); AID 862; inhibition, % at 5.5 µM; U3A cells, IL-6 STAT3-luciferase reporter, luminescence; host cell line lacks STAT1;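 active = inhibition above the mean inhibition across all screened compounds plus 3 SD, cut at about 44% in these data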;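 note: 0% = DMSO only wells and 100% = 100 µM nifuroxazide control wells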
HSP90 inh: blocks HSP90-mediated luciferase refolding in reticulocyte lysate; Rabbit reticulocyte lysate, luciferase refolding luminescence, 3 h; inhibition, % at 5.6 µM; actives 0.91% (n = 290,000); AID 1789;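 active = inhibition above the screen-wide mean plus 3 SD, computed separately per campaign, cut at about 16% in these data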;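 note: 0% = DMSO wells and 100% = 60 µM geldanamycin wells; inhibitors lower the luminescence because luciferase stays unfolded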
STAT1 inh: reduces IFN-gamma driven STAT1 reporter signal | NIH 3T3 STAT1-luciferase reporter, luminescence | inhibition, % at 5.5 µM | AID 920 | actives 0.35% (n = 200,000);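 active = inhibition above a set limit, the mean inhibition across all tested compounds plus 3 SD, cut at about 34% in these data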;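 note: 0% = IFN-gamma with DMSO and 100% = IFN-gamma with 300 µM nifuroxazide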
TRAIL sens C8: caspase-8 TRAIL sensitization | NB7+C8 cells + TRAIL, ATPlite viability luminescence | inhibition (viability loss, TRAIL sensitization), % at 10 µM | actives 1% (n = 360,000);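 active = compounds causing at least 50% loss of cell viability in the single-dose screen, relative to plate controls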
HSF1 inhib: HSF1 inhibition; NIH3T3-HGL HSE-luciferase, MG132-induced, luminescence 8 h; stronger effect = lower value; activity change, negative = inhibition, % at 7.5 µM (by protocol); actives 0.77% (n = 300,000);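 active = more than half of replicate wells show activity change below -50%, luminescence cut by over half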;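 note: luciferase reports HSF-1 transcriptional activity via heat shock element; 0% = median of DMSO wells and -100% = zero luminescence signal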
PPC-1+TRAIL kill: PPC-1 cancer cell killing with TRAIL present; PPC-1 cells + TRAIL, ATPLite viability luminescence; cell killing (% activity), % at 4 µM or 5 µM; actives 0.41% (n = 220,000);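 active = cell killing above 50% in the first pass at 4 µM, then a duplicate retest at 5 µM averaging 50% or more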;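 note: plate controls were cells with TRAIL plus DMSO for no effect and medium-only wells lacking cells for full effect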
PPC-1 tox: kills PPC-1 cells; cytotoxicity, % at 5 µM; actives 50% (n = 1,200); PPC-1 viability, ATPlite luminescence, overnight; AID 1447; shares compounds with PPC-1+TRAIL kill;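 active = reconfirmed compounds whose average cytotoxicity reaches 50% or more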;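 note: 0% = DMSO-treated cells and 100% = wells holding medium but no cells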
HSP90 confirm: confirmation of HSP90 inhibitors. shares compounds with HSP90 inh. rabbit reticulocyte lysate, luciferase refolding luminescence, 3 h. inhibition, % at 5.9 µM. actives 64% (n = 2,300). AID 1846; in the data active = inhibition above about 18%;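 note: 0% = vehicle wells and 100% = reference inhibitor wells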
luciferase ctr: counter-screen for HSP90 inhibitors: inhibitors of firefly luciferase. shares compounds with HSP90 inh. purified native firefly luciferase, luminescence. inhibition, % at 5.9 µM. actives 48% (n = 2,300). AID 1847;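 active = inhibition above the mean inhibition of all tested sample wells plus 3 SD, cut at about 10% in these data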;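 note: 0% = DMSO with luciferase and 100% = wells lacking luciferase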
Target sequence (P08659 whole entry, looked up): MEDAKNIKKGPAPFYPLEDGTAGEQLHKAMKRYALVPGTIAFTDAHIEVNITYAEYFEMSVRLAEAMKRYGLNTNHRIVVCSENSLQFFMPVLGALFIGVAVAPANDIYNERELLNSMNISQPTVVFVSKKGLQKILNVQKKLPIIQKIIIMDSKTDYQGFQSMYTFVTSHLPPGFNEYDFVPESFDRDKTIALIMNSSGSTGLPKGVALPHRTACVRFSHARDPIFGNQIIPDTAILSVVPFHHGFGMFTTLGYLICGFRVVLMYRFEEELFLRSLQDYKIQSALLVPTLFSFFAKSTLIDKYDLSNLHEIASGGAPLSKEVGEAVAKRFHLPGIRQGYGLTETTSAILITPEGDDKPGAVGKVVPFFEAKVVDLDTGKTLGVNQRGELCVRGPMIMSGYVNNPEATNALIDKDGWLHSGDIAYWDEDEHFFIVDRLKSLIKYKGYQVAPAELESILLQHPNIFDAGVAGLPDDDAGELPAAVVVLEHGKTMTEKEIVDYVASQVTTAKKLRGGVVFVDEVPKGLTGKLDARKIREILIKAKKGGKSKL
Starred values were filed as active, the others as inactive; nt = not tested or not shown. Sampled rows, rich in hits. Any-hit rate of the full collection: about 2.4%.

SMILES	STAT3 inh	HSP90 inh	STAT1 inh	TRAIL sens C8	HSF1 inhib	PPC-1+TRAIL kill	PPC-1 tox	HSP90 confirm	luciferase ctr
CCCCCN=Cc1c(C)[nH]n(-c2nc3ccccc3s2)c1=O	33	26*	-31	84*	-8	91*	91*	12	1
CN(C)S(=O)(=O)Oc1ccsc1C(=O)Nc1ccc(Cl)c(Cl)c1	9	20*	3	4	1	9	nt	6	-2
CCNC(=O)C1(C)CCCN1C(=O)c1cc(OC)c(OC)c(OC)c1 (stereo not given)	nt	nt	nt	-8	nt	nt	nt	nt	nt
O=c1c(Cl)c(N2CCOCC2)cnn1-c1nc2ccccc2[nH]1	28	5	-42	37	0	20	24	nt	nt
COc1ccc(C(=O)Nc2ccc(Cc3ccncc3)cc2)cc1Br	10	1	-11	4	-1	4	20	nt	nt
N/C(=N\OC(=O)c1ccc2ccccc2c1)c1ccccn1	76*	66*	71*	71*	-85*	53*	59*	59*	79*
CSCCC(NC(=O)COc1ccccc1)C(=O)NCC(C)(C)N1CCOCC1 (stereo not given)	nt	nt	nt	-7	nt	nt	nt	nt	nt
Cc1cc(C(=O)Cn2nnc3ccccc3c2=O)c(C)n1-c1ccccc1F	22	62*	-32	81*	-38	69*	70*	70*	54*
C/C(=N\NC(=O)c1n[nH]c2c1CCC2)c1cccs1	nt	33*	nt	80*	-3	68*	67*	84*	72*
N#Cc1ccccc1NC(=O)CNc1ccccc1N1CCCCC1	-42	-1	6	-6	-7	-13	-24	nt	nt
O=C(Nc1cccc(-c2nc3ncccc3o2)c1)c1sc2ccccc2c1Cl	12	20*	-1	-8	5	29	nt	-6	-16
CCOC(=O)COc1ccc2c(=O)c(-c3ccccc3)coc2c1	nt	2	nt	-6	2	13	nt	nt	nt
COc1ccc2sc(NC(=O)c3ccco3)nc2c1	84*	56*	38*	68*	16	53*	59*	60*	48*
Cc1ccc2[nH]c3c(c2c1)CN(C)CC3	-5	1	0	-1	4	5	nt	nt	nt
CC(C)(C)CC(=O)O/N=C(\N)c1ccccn1	24	21*	-29	36	0	25	nt	35*	22*
COC(=O)c1ccc2nc(NC(=O)C(C)(C)C)sc2c1	100*	67*	74*	90*	-55*	85*	86*	78*	73*
CCOc1cc(/C=N/Nc2nnc(C)n2N)ccc1O	nt	2	nt	-3	31	nt	nt	nt	nt
COC(=O)c1cc(NC(=O)c2cccs2)ccc1N1CCOCC1	-7	-4	-8	-7	2	nt	nt	nt	nt
O=C(CCCc1ccccc1)c1ccc2c(c1)OCCO2	108*	77*	92*	87*	-89*	80*	84*	97*	94*
Clc1ccc(-c2nc3nc4ccccc4nc3n2Cc2ccco2)cc1	4	3	-30	39	nt	-10	6	nt	nt
Cc1nnc(SCc2cnc(-c3ccc(C(C)C)cc3)s2)n1C	65*	38*	37*	88*	nt	91*	91*	50*	41*
O=C(/C=C\Nc1ccccn1)c1ccccc1	85*	39*	45*	56*	-2	55*	54*	74*	70*
Cc1ccc(OCc2nnc(SCC(=O)NCc3ccccc3)n2C)cc1	8	-1	6	1	-8	11	11	nt	nt
Cc1nn(-c2ccccc2)c2sc(C(=O)O)cc12	4	3	0	-7	3	4	nt	nt	nt
Cc1ccc(NC(=O)Cc2cn3ccsc3n2)nc1	4	4	2	0	5	-4	-2	nt	nt
SMILES	STAT3 inh	HSP90 inh	STAT1 inh	TRAIL sens C8	HSF1 inhib	PPC-1+TRAIL kill	PPC-1 tox	HSP90 confirm	luciferase ctr
c1ccc(-c2cc3c(-n4cccc4)ncnc3o2)cc1	-52	17*	12	8	0	16	nt	-4	-16
CC1CCN(c2nc3ccc(C(=O)N4CCN(Cc5ccccc5)CC4)cc3s2)CC1	11	70*	-33	10	-39	7	nt	65*	10*
O=C1C=C(Nc2ccccc2C(=O)O)c2ccccc2C1=O	nt	2	nt	4	64	3	nt	nt	nt
Cc1ccc2oc(-c3cccc(N)c3)nc2c1	27	33*	8	63*	29	55*	56*	43*	38*
COc1cccc(CNc2cccc3cccnc23)c1O	-9	20*	4	5	37	-2	9	-11	-30
Cc1cc(C(=O)COC(=O)c2cccnc2Cl)c(C)n1CC1CCCO1 (stereo not given)	88*	78*	80*	16	-77*	79*	77*	86*	82*
NC1=C(Cl)C(=O)c2ccccc2C1=O	nt	nt	nt	27	nt	nt	nt	nt	nt
Clc1ccc(/C=C/c2nc3ccccc3[nH]2)cc1	94*	35*	53*	88*	-8	87*	86*	69*	63*
O=C(N/N=C/c1cccs1)c1n[nH]c2c1CCCC2	nt	36*	nt	74*	-26	56*	46	77*	71*
Cc1ccc(OCC(=O)Nc2ccc(S(=O)(=O)Nc3ccccn3)cc2)cc1C	18	3	9	4	1	10	nt	nt	nt
COc1cc(SC)ccc1C(=O)Nc1ccc(Cl)cn1	100*	26*	80*	90*	-27	87*	87*	90*	84*
C/C(=N\Nc1nc2ccccc2[nH]1)c1ccc(N2CCOCC2)cc1	21	19*	15	73*	3	71*	71*	1	-12
N#Cc1cc2c(nc1SCC(N)=O)CCCCC2	11	2	-15	20	7	19	nt	nt	nt
CC(C)(Oc1ccc(Cl)cc1)C(=O)N(Cc1ccccc1)c1ccccn1	-4	3	0	11	-4	1	nt	nt	nt
CCCCOc1ccc(-c2cc(C(=O)NNC(=S)NCC)c3ccccc3n2)cc1	87*	30*	59*	87*	-23	90*	90*	52*	-2
Cc1cc(C(=O)Nc2ccc3c(c2)OCO3)cs1	-9	20*	-50	36	26	48	nt	12	-14
Cc1cc(C(=O)COC(=O)c2ccccc2Br)c(C)n1CC1CCCO1 (stereo not given)	nt	85*	nt	77*	-91*	80*	76*	84*	84*

Screens from PubChem.
